# Compound activity (PubChem BioAssay)
# TSHR agonist = qHTS Assay for Agonists of the Thyroid Stimulating Hormone Receptor; Thyrotropin receptor (Homo sapiens), P16473; HEK293-CNG-TSHR cells (CNG channel as cAMP sensor), membrane potential dye, cAMP; Potency, µM (doses to about 57.1 µM), for inactives: top-dose activation, actives largely listed as activators; 73,000 tested, 0.48% active; AID 926, 2007; active = well fitted activation curve with a large enough effect in the main read-out, with a control signal flat, not every such curve was filed as active; inconclusive = small, poorly fitted or top-dose-only effect, or a change in a side signal; inactive = no such curve, though single readings can be large or run the other way; % of control where 0% means no effect;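 note: the control signal comes from parental cells without the receptor; potency is the fitted concentration of half-maximal effect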
#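 HEK 293 cells stably expressing TSHR and a cAMP-gated CNG channel; parental CNG-only cells as counterscreen. Cells preloaded 60 min with membrane potential dye plus 100 uM RO 20-1724, then compound 30 min; fluorescence read at 590 nm.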
# HEK293 cAMP ctrl = qHTS Assay for Agonists of the Thyroid Stimulating Hormone Receptor: Activators of Intracellular cAMP Concentrations in Parental HEK 293. parental HEK293 CNG cAMP sensor, membrane potential fluorescence. Potency, µM (top dose mostly 57.1 µM), for the others: at the top dose activation, actives largely listed as activators. 73,000 tested, 2.5% active; note: potency is the fitted concentration of half-maximal effect; % of control where 0% means no effect; nearly all actives have a fitted effect of over 55% in size
#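 Parental HEK 293 cells stably expressing a cAMP-gated CNG channel were loaded with membrane potential dye containing 100 uM RO 20-1724 for 60 min. Compound added for 30 min; depolarization read as fluorescence intensity at 590 nm.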
# Tau fil binding = qHTS Assay for Tau Filament Binding | 71,000 tested, 2% active | AID 596, 2007 | recombinant tau filaments, thioflavin S fluorescence, 15 h; filaments grown with octadecylsulfate alongside compound | Potency, µM (doses to about 57.1 µM), for the others: at the highest dose activity change, negative = inhibition | Microtubule-associated protein tau (Homo sapiens), P10636;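 note: potency is the fitted concentration of half-maximal effect; % is set by controls: 0 for no effect and ±100 for the full control effect; actives lower thioflavin S fluorescence by blocking filaments or displacing dye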
# Target sequence (P10636 whole entry, looked up): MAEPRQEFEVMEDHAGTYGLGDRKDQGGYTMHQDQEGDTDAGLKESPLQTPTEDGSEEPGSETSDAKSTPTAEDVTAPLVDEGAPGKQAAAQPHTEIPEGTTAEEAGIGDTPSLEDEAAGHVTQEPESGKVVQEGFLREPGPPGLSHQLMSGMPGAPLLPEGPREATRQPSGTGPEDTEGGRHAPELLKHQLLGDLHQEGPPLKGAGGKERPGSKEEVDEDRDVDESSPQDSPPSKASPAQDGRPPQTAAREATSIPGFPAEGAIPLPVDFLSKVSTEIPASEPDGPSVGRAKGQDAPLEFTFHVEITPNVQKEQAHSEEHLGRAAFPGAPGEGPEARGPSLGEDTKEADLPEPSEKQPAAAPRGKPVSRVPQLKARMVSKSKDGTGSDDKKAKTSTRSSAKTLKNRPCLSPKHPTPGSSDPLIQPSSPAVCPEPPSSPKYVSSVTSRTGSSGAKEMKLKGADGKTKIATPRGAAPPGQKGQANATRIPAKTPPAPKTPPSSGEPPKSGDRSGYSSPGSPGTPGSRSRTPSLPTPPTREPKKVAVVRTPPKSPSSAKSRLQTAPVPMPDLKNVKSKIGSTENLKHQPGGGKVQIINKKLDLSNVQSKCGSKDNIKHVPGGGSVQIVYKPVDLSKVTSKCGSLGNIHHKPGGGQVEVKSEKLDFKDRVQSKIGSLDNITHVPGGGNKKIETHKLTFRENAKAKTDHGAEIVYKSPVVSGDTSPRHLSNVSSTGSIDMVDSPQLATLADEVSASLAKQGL
#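 Tau 2 uM in ThS buffer dispensed; compound added; 60 uM ODS added (finals 1 uM tau, 30 uM ODS); 15 h 37 C; fluor ex450/em510.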
# CRE Fsk mod = Cell signaling CRE-BLA (Fsk stim); CHO CRE-bla reporter (cAMP response element driving beta-lactamase), forskolin EC10, beta-lactamase ratio; Potency, µM (top dose mostly 38.2 µM), without a hit: top-dose activity change, negative = inhibition, hits mostly activators; 71,000 tested, 2.5% active; AID 662, 2007; active = well fitted activation curve with a large enough effect in the signal ratio, with a control signal flat, not every such curve was filed as active; inconclusive = small, poorly fitted or top-dose-only effect, or effect the other way, or a change in a side signal; the % refers to the signal ratio; note: potency is the fitted concentration of half-maximal effect; % of control where 0% means no effect
#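 Cells were plated overnight at 37 °C, exposed to compound titrations plus EC10 NKH 477 for 3 h, then given CCF4 dye for 2 h at room temperature. Blue/green (460/530 nm) ratio was converted to %Activity and AC50 values calculated.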
# ERK AVP inh = qHTS Assay for Inhibitors of the ERK Signaling Pathway using a Homogeneous Screening Assay; HEK293-V1b, vasopressin-stimulated pERK AlphaScreen; Potency, µM (series often up to 57.5 µM), for inactives: at the highest dose activity, negative = inhibition, hits mostly inhibitors; 72,000 tested, 0.99% active; note: potency is the fitted concentration of half-maximal effect; % is set by controls: 0 for no effect and ±100 for the full control effect; nearly all actives have a fitted effect of over 55% in size
#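 Phosphorylated ERK1/2 detected via AlphaScreen bead proximity in lysates of V1b-expressing HEK293 cells given 25 nM vasopressin for 5 min after 30 min compound exposure (37 °C). AC50 from Hill equation; basal DMSO 0%, vasopressin 100%.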
# parental cAMP = Confirmation Concentration-Response Assay for Agonists of the Thyroid Stimulating Hormone Receptor: Activators of Intracellular cAMP Concentrations in Parental HEK 293; shares compounds with TSHR agonist; parental HEK293 CNG biosensor, cAMP membrane potential fluorescence; activity change, negative = inhibition, % at 32.9 µM; 150 tested, under 10 active; AID 953, 2007
# * hit, by the source's call; ? = inconclusive; . = no result shown; [ ] = dose if it differs, or a comment. Compounds with a hit are over-represented: about 7.6% of the library has one in this group of screens. Unless noted, calls come from the whole dose curve; as a rule, active = well fitted curve in the direction sought with a large enough effect; inconclusive = small, poorly fitted or top-dose-only effect, or another doubt; inactive = no such curve, though single readings can be large; an effect the other way counts as inactive or inconclusive.
SMILES,TSHR agonist,HEK293 cAMP ctrl,Tau fil binding,CRE Fsk mod,ERK AVP inh,parental cAMP
CCn1c(=O)c(C(=O)CN2CCCc3ccccc32)c(N)n(Cc2ccccc2)c1=O,-21%,-8%,25µM*,?,-20%,-17[25.6 µM]
COC(=O)C1=C(C)OC(N)=C(C#N)C1C1CCCCC1 (stereo not given),13µM*,25%,2%,-29%,-1%,16
COC(=O)C1=C(C)OC(N)=C(C#N)C1c1c(C)nn(-c2ccccc2)c1Cl (stereo not given),6.3µM*,15%,1%,-2%,0%,6
CCN(CC)S(=O)(=O)c1ccc(Cl)c(C(=O)NC2CCCC2)c1,.,51%,0%,4%,0%,?
CCS(=O)(=O)N1CCN(C(C)CCc2ccccc2)CC1 (stereo not given),.,9%[11.4 µM],-19%[11.4 µM],-9%[7.6 µM],-9%,-3
OC[C@@H]1NC[C@@H](O)[C@H]1O,11%,-8%,-6%,3%,23%,.
CCOC(=O)N1CCC(NC(=O)c2ccc(CNS(=O)(=O)c3ccc(F)cc3)cc2)CC1,25µM*,9%,34%,16%,-8%,8
Cc1cccc(CNc2ccnc(-c3ccc(N(C)C)cc3)n2)c1,17%,0%,62%,?,?,.
CCOC(=O)c1cc2c(=O)n3ccccc3nc2n(CCOC)c1=NC(=O)c1ccncc1,-9%,-21%,-32%,?,25%,.
CC1(C)CC(=O)C2=C(C1)OC(N)=C(C#N)C2CCc1ccccc1 (stereo not given),20µM*,28%,-1%,6%,-8%,14
C/C=C/OC(=O)NC(c1ccccc1)[C@]1(C(C)=O)CCCC1=O (stereo not given in full),1%[11.4 µM],0%[11.4 µM],.,.,28%[11.5 µM],.
CC(C)c1nnc(NC(=O)CCC(=O)NCc2ccc3c(c2)OCO3)s1,3%,-6%,3%,6%,-20%,15[25.6 µM]
N[C@@H](C(=O)O)c1ccc(C(=O)O)c(C(=O)O)c1,0%,-3%,?,?,7%,.
O=C(NCc1ccco1)c1cc(-c2ccccc2)c(N2CCOCC2)s1,-7%,0%,-21%,?,10%,-62[25.6 µM]
O=C1CCC[C@@H](C2=CCCCC2=O)C1,7%[11.4 µM],-4%[11.4 µM],.,.,4%[11.5 µM],.
NC(=O)c1nsc(C(=O)N(CC(=O)NCc2ccc3c(c2)OCO3)C2CCCCC2)c1N,2µM*,18%,-4%,-8%,-11%,9
O=C(c1cc(-c2cccs2)on1)N1CCCc2ccccc21,?,?,10%,-16%,4%,?
CC[C@H]1C(=O)OC[C@@H]1Cc1cncn1C,19%,-1%,?,?,.,.
CC(=O)N1CCC2(CCCN(c3ccc(-c4ccccc4)cc3)C2)CC1,-17%,18%,-28%,?,-28%,.
COc1ccc(-c2cc(C(F)(F)F)nc(SCCC(=O)N3CCOCC3)n2)cc1,20µM*,23%,41%,20%,24%,13
Oc1ccccc1Cn1c(-c2ccccc2O)nc2ccccc21,10µM*,-13%,40%,16%,?,-15
O=C1C=C(NCc2ccccc2)C2(CCCCC2)O1,.,22%[11.4 µM],3%[11.4 µM],11%[7.6 µM],-11%,17[25.6 µM]
O=c1c2ccccc2nc2n1CCCS2,-3%,1%,.,.,.,.
COc1ccc(CNc2nc(SC)n[nH]2)cc1OC,4%,7%,1%,?,6%,4[25.6 µM]
Cc1ccc(S(=O)(=O)N2CCC(C(=O)NCCCN3CCCCCC3)CC2)cc1,4µM*,-1%,-8%,-6%,-17%,-4
SMILES,TSHR agonist,HEK293 cAMP ctrl,Tau fil binding,CRE Fsk mod,ERK AVP inh,parental cAMP
COC1OC2COC(c3ccccc3)OC2C(O)C1O (stereo not given),.,.,.,.,0%,.
Cc1occc1-c1nnc(SCC(=O)NCc2ccco2)n1CC(C)C,20µM*,12%,19%,-4%,12%,-10
COC(=O)C1C2CC3c4[nH]c5cc(OC)ccc5c4CCN3CC2CC(OC(=O)c2cc(OC)c(OC)c(OC)c2)C1OC (stereo not given),.,.,.,.,-23%,.
CCOc1ccc2nc(NC(=O)Cn3cnc4c3c(=O)n(C)c(=O)n4C)sc2c1,?,-41%,-5%,?,-17%,.
Nc1cc(CN2C(=O)c3ccccc3C2=O)cc(Cl)c1O,2%,-2%,-13%,9%,-23%,5[25.6 µM]
CC1C=CCCOC1c1ccccc1 (stereo not given),-6%[11.4 µM],1%[11.4 µM],.,.,10%[11.5 µM],.
O=c1c(CCc2ccccc2)nc2cnc(N3CCNCC3)nc2n1-c1ccccc1,-2%,6%,320%,?,1%,.
CN1CCC2(CC1)CCN(C(=O)c1cccc(F)c1)CC2,8%,11%,-4%,3%,?,.
CC1CCC2C(=O)N3C(CCC(C)[C@@H]3c3cccc(N4CCOCC4)c3)C(=O)N2C1c1cccc(N2CCOCC2)c1 (stereo not given in full),-1%[11.4 µM],2%[11.4 µM],.,.,26%[11.5 µM],.
